NTMT1 inhibitor = Primary qHTS for Inhibitors of N-terminal methyltransferase 1 (NTMT1): MTaseGlo Assay | Potency, µM (series often up to 114 µM), without a hit: at the highest dose activity change, negative = inhibition, usual class: inhibitors | N-terminal Xaa-Pro-Lys N-methyltransferase 1 (Homo sapiens), Q9BV86 | 59,000 compounds, 2.5% hits | NTMT1 MTase-Glo SAH luminescence, purified enzyme;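 note: potency is the fitted concentration of half-maximal effect; plate controls were DMSO vehicle for no effect and no enzyme for full effect; nearly all actives have a fitted effect of over 65% in size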
TSG101-PTAP inh = qHTS Validation Assay for Inhibitors of HIV-1 Budding by Blocking the Interaction of PTAP/TSG101: Sytravon Library Screen; AID 1347069, 2019; 44,000 tested, under 10 active; Tumor susceptibility gene 101 protein (Homo sapiens), Q99816; Potency, µM (titrated, usually from 115 µM), usual class: inhibitors; Fluorescence polarization, FITC-PTAP peptide/Tsg101, 20 min; note: potency is the fitted concentration of half-maximal effect; 0% is about no effect
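Fluorescence polarization: Tsg101 binding domain (10 uM final) in 10 mM HEPES pH 7.5, 0.15 M NaCl, 0.01% Tween 20, 3 mM EDTA, 0.1 mM TCEP; compounds pinned; FITC-PTAP peptide 50 nM final; 20 min, r.t.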
GALK inhibitor = qHTS Assay for Inhibitors of Human Galactokinase (GALK): NCGC Sytravon Library Screen; recombinant GALK, Kinase-Glo ATP luminescence, 1 h; Potency, µM (series often up to 57.5 µM), inactives show top-dose activity, negative = inhibition, most hits filed as inhibitors; 44,000 tested, under 10 active; AID 1347072, 2019;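 note: plate controls were full GALK reaction for no effect and reaction lacking GALK for full effect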
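5 nM GALK with 35 µM ATP and 100 µM galactose in HEPES pH 8.0, MgCl2, NaCl, DTT, BSA; 1 h RT reaction, remaining ATP detected by Kinase-Glo Plus luminescence after 10 min; qHTS concentration series.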
FH mod = Identification of activators of human fumarate hydratase by quantitative high-throughput screening | FH coupled MDH/diaphorase resazurin fluorescence, 15 min | 54,000 compounds, 0.22% hits | Fumarate hydratase, mitochondrial (Homo sapiens), P07954 | Potency, µM (titrated, usually from 79.9 µM), for inactives: at the top dose activity change, negative = inhibition, hits mostly inhibitors | AID 1347055, 2019; note: potency is the fitted concentration of half-maximal effect; % is set by controls: 0 for no effect and ±100 for the full control effect; the screen sought activators but most active calls are inhibition curves; nearly all actives have a fitted effect of over 45% in size
B2AR arrestin ag = qHTS assay of beta-arrestin-biased ligands of beta2-adrenergic receptor: NCGC Sytravon Library Screen | HTLA Tango cells, beta-arrestin recruitment, luciferase luminescence, 18 h | 44,000 tested, under 10 active | Potency, µM (highest dose often 46.1 µM), hits mostly activators;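 note: potency is the fitted concentration of half-maximal effect; 0% = DMSO and full agonism = EC100 isoproterenol or metaproterenol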
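Tango cells (recombinant beta2-AR, beta-arrestin, tTA-driven luciferase), 1500/well in DMEM 1% FBS, treated 18 h at 37 °C with compounds up to 46 µM; luciferin mix added, luminescence read after 15 min; %activity curves fitted and curve-classed.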
GALC G270D act = A Novel Cell-Based Assay to Identify Small Molecules for B -Galactocerebrosidase | Potency, µM (doses to about 57.5 µM), hits mostly activators | P54803 | 145M-Twi-hGALC-G270D cells (Twitcher mouse brain line with human GALC G270D), HMU-beta-Gal fluorescence, 48 h | 45,000 compounds, 0.1% hits | AID 1159614, 2016; note: potency is the fitted concentration of half-maximal effect; 0% is about no effect; nearly all actives have a fitted effect of over 65% in size
Target sequence (P54803 whole entry G286D): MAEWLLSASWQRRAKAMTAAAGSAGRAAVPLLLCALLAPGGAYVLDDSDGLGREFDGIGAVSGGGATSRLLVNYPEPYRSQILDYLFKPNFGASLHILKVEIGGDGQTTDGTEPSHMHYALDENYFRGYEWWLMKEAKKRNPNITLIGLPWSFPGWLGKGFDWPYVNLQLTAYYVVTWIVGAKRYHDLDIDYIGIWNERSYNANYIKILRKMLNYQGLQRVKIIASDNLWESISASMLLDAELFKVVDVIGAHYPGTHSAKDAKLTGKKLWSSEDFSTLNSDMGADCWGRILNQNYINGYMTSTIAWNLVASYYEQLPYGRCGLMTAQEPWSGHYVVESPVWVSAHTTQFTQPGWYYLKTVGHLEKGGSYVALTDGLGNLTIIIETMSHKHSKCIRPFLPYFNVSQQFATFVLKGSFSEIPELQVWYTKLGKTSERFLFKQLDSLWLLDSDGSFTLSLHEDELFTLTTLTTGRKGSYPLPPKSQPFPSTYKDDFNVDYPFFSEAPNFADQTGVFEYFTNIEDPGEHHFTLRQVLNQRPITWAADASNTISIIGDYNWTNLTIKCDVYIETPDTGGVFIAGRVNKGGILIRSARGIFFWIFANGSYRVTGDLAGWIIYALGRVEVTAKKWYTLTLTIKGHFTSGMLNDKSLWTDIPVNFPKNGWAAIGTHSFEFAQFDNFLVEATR
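Fluorogenic HMU-b-Gal hydrolysis (0.1 mM final, pH 5.2 citrate-phosphate with 1 mg/mL sodium taurocholate; carbonate stop buffer) measures mutant GALC activity after compound treatment of live 145M-Twi Twitcher brain cells stably carrying human GALC-G270D, with wild-type GALC line alongside; activation sought.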
* hit, by the source's call; i = inactive; u = inconclusive; x = no result given; ! = not confirmed by another sample; [ ] = remark or other dose. Only a selection was taken, and hits are over-represented in it overall. Calls come from the whole dose curve; as a rule, active = well fitted curve in the direction sought with a large enough effect; inconclusive = small, poorly fitted or top-dose-only effect, or another doubt; inactive = no such curve, though single readings can be large; an effect the other way counts as inactive or inconclusive.

SMILES | NTMT1 inhibitor | TSG101-PTAP inh | GALK inhibitor | FH mod | B2AR arrestin ag | GALC G270D act
CN(C)C(=S)SC(=S)N(C)C | 25µM* | x | x | 0%[53.3 µM] | x | i
COCC(=O)NCC=Cc1ccc2ncnc(Nc3ccc(Oc4ccc(C)nc4)c(C)c3)c2c1 | u | x | x | -6%[53.3 µM] | x | x
CCCCS(=O)(=O)Nc1ncnc(OCCOc2ncc(Br)cn2)c1-c1ccc(Br)cc1 | 3%[57.5 µM] | x | x | -2% | x | x
CCCCCCCCCCCC1=C(O)C(=O)C=C(O)C1=O | 45µM*! | x | x | -8%[53.3 µM] | x | x
C1=CCOCc2cc(ccc2OCCN2CCCC2)Nc2nccc(n2)-c2cccc(c2)OCC1 | u | x | x | 1%[53.3 µM] | x | x
Nc1ncnc2c1c(-c1cccc(OCc3ccccc3)c1)cn2C1CC(CN2CCC2)C1 (stereo unspecified) | 10µM*! | x | x | -16% | x | x
CCCc1cc(C(=O)N[C@H](Cc2ccc(-c3cccc(OC(F)(F)F)c3)nc2)C(=O)N[C@@H]2CCNC2)sc1C | 56µM* | x | x | x | x | x
Cc1ccc(NC(=O)c2c(NC(=O)C(F)(F)F)sc3c2CCCCC3)cc1 | -25% | i | 0% | u | i | i
Clc1cccc(C2=NC(c3cccs3)=Nc3ccc(Br)cc3N2)c1 | 89µM* | i | 3% | u | i | i
O=C(O)c1ccc(-c2c[nH]c3ncc(-c4ccccc4)cc23)cc1C1CCCC1 | 25µM* | x | x | 32µM*! | x | x
O=C(Nc1ccc(S(=O)(=O)Nc2ccccc2Cl)c(Cl)c1)c1ccccn1 | 10%[57.5 µM] | x | x | -1% | x | x
CCCCN(CC)C(=O)c1cc2c(=O)n3cccc(C)c3nc2s1 | -19% | i | 0% | u | i | 25µM*
CC(C)(C)C1CCc2oc3ccc(NS(=O)(=O)c4ccc(C(=O)O)cc4)cc3c2C1 (stereo unspecified) | 50µM* | i | 2% | u | i | i
Cc1cccc(NC(=O)Cn2cc(C(=O)c3ccco3)c3ccccc32)c1C | 79µM* | i | 1% | 1% | i | i
CCNCc1nc2c(N)nc3ccccc3c2n1CC(C)(C)O | -2%[57.5 µM] | x | x | 7% | x | x
Cc1csc(CNc2ncnc3ccc(-c4ccoc4)cc23)c1 | -11% | x | x | x | x | x
CC1=C(C)C(=O)C(CCCCC#CCCCC#CCO)=C(C)C1=O | u | x | x | 28µM* | x | i
C=C[C@](C)(CC/C=C(\C)C(=O)O)O[C@@H]1OC[C@H](O)[C@H](O)[C@H]1O | u | x | x | -3%[53.3 µM] | x | x
Cc1cc(Nc2ncc(Cl)c(Nc3ccccc3S(=O)(=O)C(C)C)n2)c(OC(C)C)cc1C1CCNCC1 | 14µM* | x | x | 4% | x | x
CCN(CC)c1ccc(C(=C2C=CC(=[N+](CC)CC)C=C2)c2cc(S(=O)(=O)O)ccc2S(=O)(=O)[O-])cc1 | 28µM* | x | x | -23%[53.3 µM] | x | i
CCn1c(N)c(C(=O)NC)c(=O)c2ccc(C#CC(C)(O)COC)nc21 (stereo unspecified) | u | x | x | -1% | x | x
Nc1ncnc2c1c(I)cn2C1OC(CO)C(O)C1O (stereo unspecified) | 1.4µM* | x | x | 8% | x | x
O=C(Nc1cccc(C(F)(F)F)c1)Nc1cc(S(=O)(=O)NC2CC2)ccc1-c1ccsc1 | 3%[57.5 µM] | x | x | 19µM*! | x | x
Cc1cccc(CN2CCN(C(c3ccccc3)c3ccc(Cl)cc3)CC2)c1 (stereo unspecified) | 32µM*! | x | x | 1%[53.3 µM] | x | i
CC(C)(C)c1ccc(-c2nc(SCC(=O)Nc3ccc(Cl)cc3)[nH]c(=O)c2C#N)cc1 | 20µM* | i | 4% | u | i | i
SMILES | NTMT1 inhibitor | TSG101-PTAP inh | GALK inhibitor | FH mod | B2AR arrestin ag | GALC G270D act
O=c1c(-c2ccc(O)cc2)coc2cc(O)cc(O)c12 | 71µM*! | x | x | u | x | i
CC1(C(=O)O)CC[C@]2(C(=O)OC3OC(CO)C(O)C(O)C3O)CC[C@]3(C)C(=CCC4[C@@]5(C)CC[C@H](OC6OCC(O)C(O)C6OC6OC(CO)C(O)C(O)C6O)C(C)(C)C5CC[C@]43C)C2C1 (stereo partly specified) | 15%[12.6 µM] | x | x | 18%[20.6 µM] | x | x
CC1=CC2(O)/C=C/C(C)(O)CC(O)/C=C/C(=O)OC23C(=O)NC(CC(C)C)C3C1C (stereo unspecified) | 5%[29.8 µM] | x | x | 6%[53.3 µM] | x | x
COc1ccc(-c2ccc3c(N)c(C(=O)Nc4cc(F)ccc4C)sc3n2)cc1 | -2% | i | 2% | -6% | i | 16µM*
COc1ccccc1NC(=O)c1c(NC(=O)c2cccs2)sc2c1CCC(C(C)(C)C)C2 (stereo unspecified) | 21% | i | -3% | -9% | i | i
COc1ccc(-n2nc3c(N4CCCC(C(=O)NCc5ccc(C)cc5)C4)nnc(C)c3c2C)cc1 (stereo unspecified) | u | i | -1% | -25% | i | i
COc1ccc(C2Nc3ccccc3C(=O)N2Cc2ccco2)cc1COc1c(C(C)C)cccc1C(C)C (stereo unspecified) | 3% | x | x | x | x | x
COc1ccc2cc1Oc1ccc(cc1)CC1c3cc(c(OC)cc3CCN1C)Oc1c(OC)c(OC)c(OC)c3c1C(C2)N(C)CC3 (stereo unspecified) | 40µM* | x | x | -5%[53.3 µM] | x | x
COC(=O)N[C@H](C(=O)N1[C@@H]2CC[C@@H](C2)[C@H]1c1nc2ccc(-c3ccc4c(c3)C(F)(F)c3cc(-c5cnc([C@@H]6CCC7(CC7)N6C(=O)[C@@H](NC(=O)OC)C(C)C)[nH]5)ccc3-4)cc2[nH]1)C(C)C | 14%[29.8 µM] | x | x | -14%[53.3 µM] | x | x
CC(=O)Nc1sc2c(c1-c1ccc(N(C)C)cc1)CCNC2 | 14µM* | x | x | x | x | x
C[C@@H]1O[C@@H](O[C@H]2[C@H](O)[C@@H](O)[C@H](OC[C@H]3O[C@@H](OC(=O)[C@]45CCC(C)(C)C[C@H]4C4=CCC6[C@@]7(C)CC[C@H](O[C@@H]8OC[C@H](O)[C@H](O[C@@H]9O[C@H](CO)[C@@H](O)[C@H](O)[C@H]9O)[C@H]8O)[C@@](C)(CO)C7CC[C@@]6(C)[C@]4(C)CC5)[C@H](O)[C@@H](O)[C@@H]3O)O[C@@H]2CO)[C@H](O)[C@H](O)[C@H]1O (stereo partly specified) | -1%[6.45 µM] | x | x | 5%[13.5 µM] | x | x

Source: PubChem
